From PubChem BioAssay (NCI) come the findings set out here.

Structures are written as SMILES. The panel holds about 83,000 compounds, 20% with a hit somewhere; the sample as a whole holds those more often.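 48-hour exposure, single concentration, 96-well plates; percent growth endpoint where 0 means no net growth. Active: below 10.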 Unmarked numbers belong to inactive results. Active and inactive are the calls of the source.

Common to all, as to test: NCI-60 one-dose screen, 48 h (100 = growth as untreated, 0 = no growth, -100 = all killed)
Details in all cases: 10 µM unless noted

The subject of experiment [1] is SR leukemia.
Experiment [2] relates to RPMI-8226 leukemia.
The subject of experiment [3] is OVCAR-8 ovarian.
For experiment [4], the system named is OVCAR-5 ovarian.
The subject of experiment [5] is OVCAR-4 ovarian.
Experiment [6] has as its system SK-OV-3 ovarian.
Experiment [7] concerns IGROV1 ovarian.
For experiment [8], the system named is OVCAR-3 ovarian.
The subject of experiment [9] is HS 578T breast.
For experiment [10], the system named is NCI/ADR-RES ovarian.
Experiment [11] deals with T-47D breast.
Experiment [12] has as its system BT-549 breast.
For experiment [13], the system named is MDA-MB-435 melanoma.
For experiment [14], the system named is SW-620 colon.
The subject of experiment [15] is MCF7 breast.
In experiment [16] the test system is HCC-2998 colon.
In experiment [17] the test system is KM12 colon.
Experiment [18] deals with MDA-MB-468 breast.
In experiment [19] the test system is HCT-116 colon.

For `OCNc1ccc(-n2cnc3cc(-c4ccc(O)cc4)ccc32)cc1C(F)(F)F`, the growth was 25.3% in experiment [1]; 24.1% in experiment [2]; 16% in experiment [3]; 34.4% in [4]; 55% in experiment [5]; 54.7% in experiment [6]. For the same compound, the growth in experiment [7] was 44%; in [8] it was 15.9%; in [9] it was 11.2%; in [10], 17.2%; in experiment [11], 23.8%; in experiment [12] it was 24%. In addition, the growth in experiment [13] is 7.66% (active); in [14] it was 27.1%; in experiment [15], 10.1%; in [16] it was 43.4%; in experiment [17], 4.46% (active).

With `COc1ccc(/C=C/c2nc3ccccc3n3c(-c4ccc(Cl)cc4)nnc23)cc1`, the growth in experiment [1] is 60.1%; in [2] it was 81.4%; in [3] it was 92.7%; in experiment [4] it was 102%; in experiment [5], 81%; in experiment [6], 98.4%. Also, the growth in [7] is 66.8%; in experiment [8], 99%; in experiment [9], 96.2%; in experiment [10], 94.4%; in experiment [11], 80.6%; in [12], 114%. For the same compound, the growth was 96.1% in [13]; 99.2% in experiment [14]; 73.1% in experiment [15]; 110% in [16]; 93.1% in experiment [17]; 106% in [18].

For the compound `COc1ccc(C(=O)/C=C/c2ccc(OC)c(OCc3ccccc3)c2)cc1OC`, the growth in experiment [1] was 14.4%; in [2], 7.98% (active); in experiment [3] it was -7.56% (active); in [4] it was 31.4%; in experiment [5], 30.1%; in experiment [6], 24.7%. Moreover, the growth in [7] was 22.2%; in [8], 16.3%; in experiment [9] it was 18.7%; in experiment [10] it was -4.74% (active); in experiment [11] it was 15.7%; in experiment [12], -15.5% (active). Further, the growth was 22.7% in [13]; 9.63% (active) in experiment [14]; 7.12% (active) in experiment [15]; 10.7% in [19]; 12.6% in experiment [16]; 8.98% (active) in [17]. In addition, the growth in [18] is 1.46% (active).

`C=CC(=O)Nc1ccc(C)c(Oc2ccc(Cl)cc2)c1`: the growth was 24.3% in experiment [1]; 23.8% in [2]; 38.5% in experiment [3]; 64.8% in experiment [4]; 56.2% in experiment [5]; 77.4% in [6]. In addition, the growth was 46.4% in [7]; 36.6% in experiment [8]; 51.8% in [9]; 37.3% in experiment [10]; 41.8% in experiment [11]; 22.8% in experiment [12]. The growth is 43.9% in experiment [13]; 43.8% in experiment [14]; 36.8% in experiment [15]; 58.4% in experiment [16]; 47.2% in experiment [17]; 10.2% in experiment [18].

On to `COc1c(F)ccc(C(=O)Nc2ccc3nc(NC(=O)C4CCCN(S(=O)(=O)c5ccc(C#N)cc5)C4)sc3c2)c1F` (configuration not stated), for which the growth in experiment [1] is 74.4%; in experiment [2], 70.1%; in [3], 111%; in experiment [4], 103%; in experiment [5] it was 86.3%; in [6] it was 103%. Further, the growth is 97.1% in experiment [7]; 102% in experiment [8]; 79.1% in [9]; 96.1% in experiment [10]; 61.9% in experiment [11]; 75.8% in [12]. Also, the growth in [13] was 105%; in experiment [14], 102%; in experiment [19], 74%; in experiment [16] it was 119%; in experiment [17], 96.3%.

Take `CC12CC[C@@H]3[C@]4(C)COC(c5cn[nH]c5-c5ccc(Cl)cc5)O[C@@H]4CC[C@@]3(C)[C@@H]1CC(C1=CCOC1=O)O2` (some centres not stated): the growth is 16.5% in experiment [1]; 12% in [2]; 55.5% in experiment [3]; 62.3% in experiment [4]; 39.5% in experiment [5]; 55% in experiment [6]. Besides, the growth in [7] is 51%; in experiment [8], 42.6%; in experiment [9], 51%; in experiment [10] it was 42.5%; in experiment [11], 6.42% (active); in experiment [12] it was 5.38% (active). Also, the growth in experiment [13] is 47.7%; in [14], 49.4%; in experiment [19] it was 25.1%; in experiment [16], 58%; in experiment [17], 31.9%; in [18], 0.753% (active).

On to `COc1ccc(-c2nc3ccc(C(=O)NN4C(=O)c5ccc([N+](=O)[O-])cc5C4=O)cc3[nH]2)cc1`, for which the growth in experiment [1] was 89.1%; in [2], 80.9%; in experiment [3] it was 97.5%; in [4], 88.6%; in experiment [5], 101%; in experiment [6], 94.8%. Moreover, the growth in experiment [7] is 101%; in [8], 115%; in experiment [9], 104%; in [10], 102%; in experiment [11] it was 97%; in experiment [12] it was 105%. In addition, the growth is 98.3% in experiment [13]; 101% in [14]; 83% in experiment [15]; 102% in experiment [19]; 108% in experiment [16]; 101% in experiment [17]. Besides, the growth in [18] was 89.7%.

For `COc1ccc(-c2nc3cc(C)ccc3n2CC(=O)N=Nc2c(O)[nH]c3ccc(Cl)cc23)cc1`, the growth in experiment [1] was -7.22% (active); in experiment [2], 41.8%; in [3], -74.8% (active); in experiment [4], 3.51% (active); in [5], -25.4% (active); in experiment [6], 13.7%. Also, the growth in experiment [7] was 18.3%; in experiment [8], -13.8% (active); in [9], -2.87% (active); in experiment [10] it was -30.8% (active); in [11], 2.44% (active); in [12] it was -43.7% (active). In addition, the growth in experiment [13] is -7.28% (active); in experiment [14], 12.4%; in experiment [19], -65.4% (active); in experiment [16], -1.72% (active); in experiment [17], 9.61% (active); in [18], -42.6% (active).

On to `CCCSc1nc(Nc2ccc(S(N)(=O)=O)cc2)c(C#N)c(-c2cc(OC)c(OC)c(OC)c2)n1`, for which the growth in experiment [1] is 6.66% (active); in experiment [2] it was 3.5% (active); in experiment [3] it was 10.2%; in experiment [4] it was 58.5%; in experiment [5], 27.5%; in [6], 64.9%. The growth in [7] was 34.9%; in experiment [8], 24.6%; in experiment [9], 30.7%; in experiment [10], 15.1%; in experiment [11], -11.4% (active); in experiment [12], 16.5%. The growth in experiment [13] is 23%; in [14] it was 30%; in experiment [19], 11.4%; in experiment [16] it was 43.6%; in experiment [17], 12.7%; in [18], 30.5%.
